Many of the other results were omitted from the sample, so hits are more common in it than they were.
AID inh: activation induced cytidine deaminase inhibition | Potency, µM (titrated, usually from 115 µM), actives largely listed as inhibitors | Q9GZX7 | 91,000 tested, 0.32% active | AID deamination FRET fluorescence, UDG-coupled, 4 h; also: potency is read from the fitted curve at half-maximal effect; % is scaled to controls: 0 for no effect and ±100 for the full control effect; nearly all actives have a fitted effect of over 25% in size
Target sequence (Q9GZX7 whole entry, looked up): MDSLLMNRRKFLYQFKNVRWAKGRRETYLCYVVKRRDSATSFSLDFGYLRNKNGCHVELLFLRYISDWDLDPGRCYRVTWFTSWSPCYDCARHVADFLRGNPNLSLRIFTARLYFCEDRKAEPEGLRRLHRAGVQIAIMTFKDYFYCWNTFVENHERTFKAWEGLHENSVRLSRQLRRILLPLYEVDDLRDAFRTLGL
UDG counterscr: UDG inhibition counter-screen. FRET deamination/UDG coupled assay, UDG read, 4 h. Potency, µM (series often up to 115 µM), inactives show top-dose activity change, negative = inhibition, usual class: inhibitors. 91,000 tested, 0.14% active. AID 1347430; also: potency is read from the fitted curve at half-maximal effect; % is scaled to controls: 0 for no effect and ±100 for the full control effect; nearly all actives have a fitted effect of over 65% in size
DRV1 agonist: activates human resolvin D1 receptor GPR32 | O75388 | CHO-K1 GPR32 beta-arrestin PathHunter luminescence, 90 min; zero percent set by DMSO-only wells | AID 1346428 | activation, % at 76.9 µM | 48,000 tested, 2.5% active;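 active = activation of at least 60% and not above a set upper limit, about 1 call in 100 departs from these limits; inconclusive = activation of 40% to 60%, or above that upper limit; inactive = activation under 40%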; also: 0% is about no effect
Target sequence (O75388 whole entry, looked up): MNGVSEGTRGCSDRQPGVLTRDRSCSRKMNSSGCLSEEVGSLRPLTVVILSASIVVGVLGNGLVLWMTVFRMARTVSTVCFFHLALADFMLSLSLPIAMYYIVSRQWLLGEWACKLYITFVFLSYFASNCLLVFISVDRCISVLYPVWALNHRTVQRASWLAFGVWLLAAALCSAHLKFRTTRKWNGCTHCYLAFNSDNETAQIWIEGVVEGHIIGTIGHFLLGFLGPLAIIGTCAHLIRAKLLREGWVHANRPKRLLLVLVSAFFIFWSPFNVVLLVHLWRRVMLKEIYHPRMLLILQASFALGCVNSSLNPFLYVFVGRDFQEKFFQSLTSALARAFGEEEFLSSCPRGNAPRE
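Agonism was scored as beta-arrestin recruitment to ProLink-fused GPR32 in stably transfected CHO-K1 cells, giving a chemiluminescent beta-Gal signal; compounds were incubated 90 min at 37 °C.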
Active calls of the source: *; i = inactive; u = inconclusive; x = no result shown; [ ] = another dose, or the depositor's remark. Unless noted, calls follow the shape of the dose curve; as a rule, active = well fitted curve in the direction sought with a large enough effect; inconclusive = small, poorly fitted or top-dose-only effect, or another doubt; inactive = no such curve, though single readings can be large; an effect the other way counts as inactive or inconclusive.

SMILES | AID inh | UDG counterscr | DRV1 agonist
COc1ccc(-n2c(Cc3ccccc3)nnc2SCc2nc(-c3ccccc3C)no2)cc1 | 31.6µM* | -29.1% | -34.9
COc1ccc(-c2nc(C)c(CCNC(=O)c3cccs3)s2)cc1OC | i | -9.0% | 2.9
COC(=O)C1=C(C)OC(N)=C(C#N)C1c1ccc(C(C)C)cc1 (configuration not stated) | i | -1.6% | x
COc1cccc(-c2nnc(SCC(=O)N(C)C3CCCCC3)o2)c1 | i | -8.4% | 71.7*
S=c1n(/N=C/c2ccc(Br)cc2)cnn1Cc1ccccc1Cl | i | -6.2% | x
COc1ccc(CNC(=O)Nc2ccc3c(c2)N(C)C(=O)c2ccccc2S3)cc1OC | 89.1µM* | 3.6%[57.5 µM] | -8.9
CCn1c(C)cc(C(=O)COC(=O)c2nccnc2N)c1C | i | -2.0% | x
Cc1cccc(NC(=O)CSc2nc3ccc(NC(=O)CCc4ccccc4)cc3s2)c1 | i | 1.1% | 29.9
CC(C)c1ccccc1NC(=O)CSc1nnc(COc2ccccc2)o1 | i | 1.6%[57.5 µM] | 11.6
CC(=O)N1N=C(c2c(-c3ccccc3)c3cc(Cl)ccc3n(C)c2=O)CC1c1cccs1 (configuration not stated) | 44.7µM* | -17.8% | x
Cc1nc(N2CCOCC2)ncc1-c1cc(=O)[nH]c(Nc2cccc(C(F)(F)F)c2)n1 | i | -4.6% | x
CCCC(O)c1nc2ccccc2n1CCCOc1ccc(Cl)cc1 (configuration not stated) | i | -12.1% | 68.1*
CCCn1c(=O)sc2cc(NC(=O)COc3ccc(Cl)cc3)ccc21 | i | -7.7% | 49.4
COc1ccc(Cl)cc1NC(=O)C1CCN(c2nccnc2Oc2ccccc2C)CC1 | i | 89.1µM* | x
CCOc1ccc(Nc2ncnc3c2nc2n3CCCCC2)cc1 | i | -8.9% | 85.1*
O=C(CNc1ccccc1SC(F)F)N1CCNC1=O | i | -13.2% | x
Cc1cccc(C)c1NC(=O)c1cc(S(=O)(=O)N2CCCc3ccccc32)ccc1F | i | 89.1µM* | -12.1
COc1ccc(OCCOC(=O)c2cc(C)nc3ccccc23)cc1 | i | -14.6% | x
COc1cccc(CNC2CCCCCC2)c1OC | i | 1.0% | x
COc1cc2c(c(OC(=O)c3ccccc3)c1OC)CC(=O)CCC2 | i | -8.0% | x
COc1cccc(NC(=O)CSc2nc3ccc(NC(=O)c4cccs4)cc3s2)c1 | i | 21.0% | 95.0*
Fc1ccc(C2Cc3ccccc3N2)cc1 (configuration not stated) | i | -9.7% | x
CCOCCCNC(=S)NC1CC1 | i | 7.2% | x
Cc1ccc(C(=O)Nc2ccc(-c3nc4ccccc4s3)c(C)c2)cc1 | i | 0.0% | x
CC(c1ccc(F)cc1)N(C)CCC(=O)N1CCCCC1 (configuration not stated) | i | 4.5% | x
SMILES | AID inh | UDG counterscr | DRV1 agonist
O=C(NCCc1ccccc1)c1c[nH]c2ccc(S(=O)(=O)Nc3ccccc3F)cc2c1=O | i | -13.4%[57.5 µM] | 15.2
Cc1ccc(Cl)cc1N1CCN(CCNC(=O)Nc2ccc(Cl)cc2)CC1 | i | -1.3% | 84.1*
CCN(C(=O)C1CCC(CNS(=O)(=O)c2cccc3nsnc23)CC1)c1ccc(C)c(C)c1 (configuration not stated) | i | 7.2%[57.5 µM] | -17.0
CC(Sc1nc2cc(Cl)ccc2n1C)C(=O)NCc1ccc2c(c1)OCO2 (configuration not stated) | i | -11.2% | x
COc1ccc(-c2noc(CSc3nnc(-c4ccccc4)n3C)n2)cc1 | i | -23.7% | 7.7
CCCCOCCCNC(=O)c1ccc2nc(C)c(C)nc2c1 | i | -9.8% | x
CC(C)CCCC(C)CC1C(C#N)=C(N)SC(N)=C1C#N (configuration not stated) | i | 9.0% | x
CCOC(=O)c1cc(NC(=O)c2cc(Br)cc(C)c2OC)ccc1N1CCOCC1 | i | -4.5% | x
O=c1cc(COc2ccc(Cl)cc2Cl)nc2scc(-c3ccccc3)n12 | i | -11.8% | 16.2
C[N+]1(C)CCNCC1 | i | 2.4% | x
CCCc1cc(=O)[nH]c(Nc2cc(Cl)cc(Cl)c2)n1 | i | -9.6% | 98.5*
CCOC(=O)c1cc(C)nc2c1c(=O)n(Cc1nc(-c3cc(C)ccc3C)oc1C)c(=O)n2C | i | 1.1% | x
Cc1cc(C)cc(-n2ccnc(NCCc3ccccc3)c2=O)c1 | i | 26.3% | -13.2
Cc1cc(C)n(-c2nc3ccccc3nc2N2CCN(S(=O)(=O)c3ccc4ccccc4c3)CC2)n1 | i | 89.1µM* | x
Cc1nc(-c2cccc(F)c2)sc1CCNC(=O)Cc1ccc(F)cc1 | i | 2.3% | 88.1*
O=C(O)/C(=C/C=C/c1ccccc1)NC(=O)c1ccccc1 | i | -0.2% | x
Cc1ccc(Cn2c(CCCNC(=O)c3ccco3)nc3ccccc32)cc1 | i | -14.8% | 23.8
COc1ccc(N2CCN(CC(O)COc3ccc(C)c(C)c3)CC2)cc1 (configuration not stated) | i | -1.0% | -23.2
COc1ccc(CC(=O)Nc2ccc3nc(Nc4ccc(OC)cc4)cc(C)c3c2)cc1 | i | 6.2% | 12.1
CN(Cc1ccco1)S(=O)(=O)c1nnc(NC(=O)c2cccc(Cl)c2)s1 | u | -11.3%[57.5 µM] | u
Cn1c(=O)n(C)c2cc(N3CCCCC3)c(NC(=O)c3c(F)cccc3F)cc21 | i | -23.4% | 118.1*
COc1ccc(-c2nc(SCCOc3ccccc3Cl)n3[nH]c(=O)cc3n2)cc1 | i | u | 24.3
CC1CCC2(CC1)NC(=O)N(Cc1coc(-c3cccs3)n1)C2=O (configuration not stated) | i | -0.8% | x
O=C(O)c1csc(-c2ccccc2)c1 | i | 4.5% | x
CCS(=O)(=O)c1cccc(C(=O)Nc2ccc(-c3nc4ccccc4s3)c(O)c2)c1 | i | 4.2% | 61.0*
SMILES | AID inh | UDG counterscr | DRV1 agonist
Cc1cc(OCCCSc2nc(-c3ccc(C(C)(C)C)cc3)nc3cc(=O)[nH]n23)ccc1Cl | u | -9.2% | -34.8
CCOC(=O)c1[nH]c(C)c(C(=O)NCc2cccc(OC)c2)c1C | i | 2.5% | 61.0*
Cc1nc2ccccc2c(=O)n1-c1ccc(NC(=O)C(F)(F)F)cc1 | i | u | 19.3
Cc1nc(-c2ccc(F)cc2)sc1CCNC(=O)c1ccc(C(C)(C)C)cc1 | 15.8µM* | -12.9% | -11.2
CCc1ccc(NC(=O)CN(c2ccc(OC)cc2)S(=O)(=O)c2c(C)[nH]c(=O)[nH]c2=O)cc1 | i | -2.0%[57.5 µM] | -13.7
O=S(=O)(O)c1cc(I)c(O)c2ncccc12 | x | x | 104.6*
CCN(CC)c1cc(C)c2cc(NC(=O)c3cccc(OC)c3OC)ccc2n1 | i | -6.8% | 94.8*
O=C(NCc1ccccc1Cl)C1CCC(CNS(=O)(=O)c2ccc(Br)s2)CC1 (configuration not stated) | i | -14.9%[57.5 µM] | 98.2*
CC(C)(C)C1CCc2c(sc(NC(=O)c3ccccc3F)c2C(=O)NCc2ccco2)C1 (configuration not stated) | 11.2µM* | -11.6% | 11.2
COc1cc(C)ccc1OCCSc1nc2ccc(NC(=O)c3ccc(F)cc3)cc2s1 | i | 16.7% | -3.2
OCCCC1CCCN1 (configuration not stated) | i | -10.7% | x
C=CC[C@H]1CC=C[C@H](CC=C)[N+]1(C)C | i | -11.0% | x
COc1ccc(OC)c(C2C(C(=O)Nc3ccc(C)cc3C)=C(C)Nc3c(C(=O)Nc4ccc(F)cc4)cnn32)c1 (configuration not stated) | u | -9.1% | -11.0
Fc1ccc(-n2ncc3c(NC4CCCCC4)ncnc32)cc1 | i | -10.4% | x
